Drawing on PubChem BioAssay (EPA / NIEHS), this text covers AC50 and outcome for 20 compounds.

What all share (settings): mRNA level, 48 h; actives raise or lower the signal
Read-out in test [1]: growth arrest and DNA damage 45 (GADD45A), GADD45A (gene 1647)
Put plainly: LTEA_HepaRG_GADD45A: Life Technologies and Expression Analysis (LTEA) Assay for growth arrest and DNA damage 45 (GADD45A) using HepaRG (AID 2283458). In a few lines:
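GADD45A expression was measured by TaqMan qRT-PCR against three housekeeping genes (ACTB, GAPDH, POLR2A) after 48 h treatment of HepaRG cells. Eight-point half-log series up to 100 uM in 0.5% DMSO, run in duplicate.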

Read-out in test [2]: Forkhead box O3 (FOXO3), FOXO3 (gene 2309)
Put plainly: LTEA_HepaRG_FOXO3: Life Technologies and Expression Analysis (LTEA) Assay for Forkhead box O3 (FOXO3) using HepaRG (AID 2283459). In a few lines:
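Gene-expression endpoint: FOXO3 transcript level by qRT-PCR in HepaRG cultures treated 48 h with chemicals up to 100 uM (half-log, 0.5% DMSO vehicle).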

Read-out in test [3]: ABC Transporter (ABCB1), ABCB1 (gene 5243)
Put plainly: LTEA_HepaRG_ABCB1: Life Technologies and Expression Analysis (LTEA) Assay for ABC Transporter (ABCB1) using HepaRG (AID 2283460). In a few lines: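 Human liver HepaRG line treated 48 h with up to 100 uM compound (eight half-log points, 0.5% DMSO); ABCB1 mRNA change fitted bidirectionally against DMSO controls.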

Read-out in test [4]: growth arrest and DNA damage 45 (GADD45B), GADD45B (gene 4616)
Put plainly: LTEA_HepaRG_GADD45B: Life Technologies and Expression Analysis (LTEA) Assay for growth arrest and DNA damage 45 (GADD45B) using HepaRG (AID 2283461). In a few lines:
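Differentiated HepaRG cells, plated 48 h then switched to serum-free induction medium, were exposed 48 h in duplicate to eight half-log concentrations from 100 uM in 0.5% DMSO; mRNA quantified by qRT-PCR, normalized to ACTB/GAPDH/POLR2A, bidirectional fit versus DMSO.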

Read-out in test [5]: ABC Transporter (ABCC3), ABCC3 (gene 8714)
Put plainly: LTEA_HepaRG_ABCC3: Life Technologies and Expression Analysis (LTEA) Assay for ABC Transporter (ABCC3) using HepaRG (AID 2283462). Put shortly: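 HepaRG cells in serum-free induction medium were exposed for 48 h in duplicate to 8-point half-log concentrations topping at 100 uM in 0.5% DMSO. ABCC3 mRNA was measured by qRT-PCR normalized to ACTB, GAPDH and POLR2A, with bidirectional fitting versus DMSO.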

Read-out in test [6]: ABC Transporter (ABCB11), ABCB11 (gene 8647)
In words: LTEA_HepaRG_ABCB11: Life Technologies and Expression Analysis (LTEA) Assay for ABC Transporter (ABCB11) using HepaRG (AID 2283463). Put shortly: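 Using HepaRG cultures held in 0.5% DMSO, chemicals were tested at half-log dilutions from 100 uM for 48 h. Induction or suppression of ABCB11 mRNA, normalized to ACTB, GAPDH and POLR2A, was fitted bidirectionally against vehicle.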

Read-out in test [7]: ABC Transporter (ABCC2), ABCC2 (gene 1244)
Put plainly: LTEA_HepaRG_ABCC2: Life Technologies and Expression Analysis (LTEA) Assay for ABC Transporter (ABCC2) using HepaRG (AID 2283464). In a few lines:
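HepaRG cells were plated 48 h, switched to serum-free induction medium, then exposed in duplicate for 48 h to 8 concentrations (top 100 uM, half-log steps, 0.5% DMSO). ABCC2 mRNA was measured by qRT-PCR normalized to ACTB/GAPDH/POLR2A; bidirectional fitting versus DMSO.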

Read-out in test [8]: Broad substrate specificity ATP-binding cassette transporter ABCG2 (Homo sapiens) (UniProt Q9UNQ0)
In words: LTEA_HepaRG_ABCG2: Life Technologies and Expression Analysis (LTEA) Assay for ABC Transporter (ABCG2) using HepaRG (AID 2283465). Put shortly:
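Gene expression of ABCG2 in HepaRG liver cells is quantified by qRT-PCR following 48 h exposure across an eight-point series topping at 100 uM. Values come from bidirectional fitting relative to DMSO vehicle.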

Read-out in test [9]: ATP-citrate lyase (ACLY), ACLY (gene 47)
In words: LTEA_HepaRG_ACLY: Life Technologies and Expression Analysis (LTEA) Assay for ATP-citrate lyase (ACLY) using HepaRG (AID 2283466). Put shortly:
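ACLY expression changes in human HepaRG liver cells are quantified by qRT-PCR after 48 h exposure to test chemicals (maximum 100 uM, half-log steps). Values are fitted in both directions relative to 0.5% DMSO vehicle.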

Read-out in test [10]: Peroxisomal acyl-coenzyme A oxidase 1 (ACOX1) gene, ACOX1 (gene 51)
In words: LTEA_HepaRG_ACOX1: Life Technologies and Expression Analysis (LTEA) Assay for Peroxisomal acyl-coenzyme A oxidase 1 (ACOX1) gene using HepaRG (AID 2283467). In a few lines:
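Human HepaRG hepatic cultures, 48 h treatment with test chemicals up to 100 uM. ACOX1 expression read by qRT-PCR relative to 0.5% DMSO vehicle.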

Active and inactive are the calls of the source. How the source made its calls: active means hit-call score of the fitted dose curve at least 0.9, where 1 is the maximum; inactive means score below 0.9.

Broad substrate specificity ATP-binding cassette transporter ABCG2 (Homo sapiens), sequence (Q9UNQ0 whole entry, looked up): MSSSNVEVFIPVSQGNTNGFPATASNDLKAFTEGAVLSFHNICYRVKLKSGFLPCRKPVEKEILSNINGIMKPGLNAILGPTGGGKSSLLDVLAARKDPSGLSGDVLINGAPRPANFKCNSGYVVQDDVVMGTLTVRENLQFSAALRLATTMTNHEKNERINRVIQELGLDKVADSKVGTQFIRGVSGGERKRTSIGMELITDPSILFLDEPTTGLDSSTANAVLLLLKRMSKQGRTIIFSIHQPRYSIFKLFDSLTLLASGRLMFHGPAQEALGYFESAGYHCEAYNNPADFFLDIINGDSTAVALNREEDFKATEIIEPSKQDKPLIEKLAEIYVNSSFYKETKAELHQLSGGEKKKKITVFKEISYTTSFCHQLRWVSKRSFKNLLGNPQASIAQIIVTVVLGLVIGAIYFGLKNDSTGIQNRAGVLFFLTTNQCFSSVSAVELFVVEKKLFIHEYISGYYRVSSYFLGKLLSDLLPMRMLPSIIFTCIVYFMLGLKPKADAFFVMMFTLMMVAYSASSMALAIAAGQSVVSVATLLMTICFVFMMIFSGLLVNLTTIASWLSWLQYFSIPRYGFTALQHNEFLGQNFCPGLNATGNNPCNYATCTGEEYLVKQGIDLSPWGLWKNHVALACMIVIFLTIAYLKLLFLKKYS

A word on the AC50: it is the concentration at which the activity in the assay is half-maximal. For the compound `CS(=O)(=O)c1ccc([C@@H](C[C@H]2CCC(=O)C2)C(=O)Nc2cnccn2)cc1Cl`, the AC50 in test [1] was 1.28 µM (active); in test [2] it was 9.92 µM (active); in test [3] it was 1.54 µM (active); in test [6] it was 11 µM (active); in test [7], 12.5 µM (active); in [8], 1.29 µM (active). Moreover, the compound was called inactive in [4], in test [5], in test [9] and in [10].

Turning to `CC(=O)CC(c1ccccc1)c1c(O)c2ccccc2oc1=O` (stereo not given), the compound was classed as inactive in test [1], in test [2], in test [3], in test [4], in test [5] and in test [6]. The compound was called inactive in test [7], in test [8] and in test [10]. Moreover, in [9], the half-maximal activity concentration (AC50) is 50 µM (active).

Take `COC(=O)CCC(=O)OC`: the compound was called inactive in [1], in [2], in test [3], in test [4], in test [5] and in [6]. In addition, the result in test [7], in [8], in test [9] and in [10] was inactive.

Regarding `O=C(O)c1[nH]n(-c2ccc(S(=O)(=O)O)cc2)c(=O)c1N=Nc1ccc(S(=O)(=O)O)cc1`, the compound was called inactive in [1], in [2], in [3], in [4], in test [5] and in test [6]. In addition, the call in test [7], in test [8], in test [9] and in [10] was inactive.

Regarding `Cc1occc(=O)c1O`, the compound was called inactive in test [1], in [2], in [3], in test [4], in test [5] and in test [6]. Also, the compound was classed as inactive in test [7], in [8], in test [9] and in test [10].

With `COc1ccc(C(=O)Nc2nc3ccccc3c(NCc3ccccc3)c2C#N)cc1`, the compound was called inactive in test [1], in test [2], in test [3], in test [5] and in [7]. Further, the AC50 in [4] was 16 µM (active); in [6], 13.3 µM (active); in [8] it was 17.4 µM (active); in [9] it was 16.5 µM (active); in test [10], 13.3 µM (active).

Regarding `CCc1nc(N)nc(N)c1-c1ccc(Cl)cc1`, the concentration at half-maximal activity (AC50) is 27.2 µM (active) in test [1]; 74.5 µM (active) in test [5]; 33 µM (active) in [6]; 80.4 µM (active) in [9]; 18.6 µM (active) in [10]. Moreover, the call in test [2], in test [3], in test [4], in test [7] and in [8] was inactive.

In the case of `Cc1ccc(-c2cc(C(F)(F)F)nn2-c2ccc(S(N)(=O)=O)cc2)cc1`, the outcome in [1], in test [4], in test [5], in test [6] and in test [8] was inactive. The AC50 in test [2] is 93.6 µM (active); in test [3] it was 82.2 µM (active); in test [7], 85 µM (active); in test [9] it was 89.6 µM (active); in test [10] it was 92.9 µM (active).

Consider `COc1ccc(OC(F)(F)F)cc1CN[C@H]1CCCN[C@H]1c1ccccc1`, for which the compound was classed as inactive in test [1], in [4], in test [5], in [6] and in [8]. Besides, the AC50 in [2] is 76.3 µM (active); in test [3], 83.7 µM (active); in test [7], 82.9 µM (active); in test [9], 95.6 µM (active); in test [10], 64.3 µM (active).

Turning to `CSc1ccc(Oc2ccc(S(N)(=O)=O)cc2CN(C)C)cc1C`, the result in test [1], in [2], in test [3], in test [4], in test [7] and in test [8] was inactive. Moreover, the compound was classed as inactive in test [9] and in test [10]. Moreover, the AC50 in test [5] was 81.5 µM (active); in test [6], 84.6 µM (active).

On to `O=C(NS(=O)(=O)/C=C/c1cccs1)c1ccc(F)cc1Br`, for which the outcome in [1], in [2], in [4], in test [5], in test [9] and in test [10] was inactive. The AC50 in [3] is 13.2 µM (active); in test [6], 50 µM (active); in test [7], 7.3 µM (active); in test [8], 9.27 µM (active).

For the compound `CC(C)OC(=O)C(C)(C)Oc1ccc(C(=O)c2ccc(Cl)cc2)cc1`, in test [1], the AC50 was 0.0536 µM (active). In addition, the compound was called inactive in test [2], in [3], in [4], in test [5], in test [6] and in test [7]. Further, the compound was classed as inactive in test [8], in test [9] and in test [10].

With `NC(=Nc1ccccc1)Nc1ccccc1`, the outcome in [1], in test [2], in test [3], in test [4], in test [5] and in [6] was inactive. Moreover, the compound was classed as inactive in [7], in test [8], in test [9] and in [10].

As for `CCCCC(CC)COP(=O)(OCC(CC)CCCC)OCC(CC)CCCC` (stereo not given), the call in test [1], in [2], in test [4], in test [5], in test [6] and in test [7] was inactive. Moreover, the compound was classed as inactive in test [8], in test [9] and in test [10]. For the same compound, the AC50 in [3] is 8.5 µM (active).

For `Oc1ccc(O)cc1`, the compound was classed as inactive in [1], in test [2], in test [3], in test [4], in test [5] and in test [6]. Besides, the result in [7], in [8], in test [9] and in [10] was inactive.

Turning to `Cc1cn([C@H]2C=C[C@@H](CO)O2)c(=O)[nH]c1=O`, the result in [1], in test [2], in [3], in test [4], in [5] and in test [6] was inactive. Also, the outcome in test [7], in [8], in [9] and in test [10] was inactive.

`OCC(CO)n1cnc(-c2ccc(F)cc2)c1-c1ccnc(Oc2ccccc2)n1`: the outcome in [1], in [2], in [4], in [5], in [6] and in test [9] was inactive. For the same compound, in test [10], the outcome was inactive. Besides, the AC50 in test [3] is 20 µM (active); in test [7], 24.7 µM (active); in [8], 16 µM (active).

In the case of `CCCCCCCCCCCCCCOS(=O)(=O)O`, the compound was called inactive in test [1], in test [2], in [3], in test [4], in test [5] and in test [6]. For the same compound, the compound was classed as inactive in test [7], in test [8], in [9] and in [10].

Regarding `CN(C)C(=O)NC1(c2ccccc2)CCN(CC[C@@]2(c3ccc(F)c(F)c3)CN(C(=O)c3ccccc3)CCO2)CC1`, the compound was classed as inactive in [1], in test [2], in [4], in [8] and in test [10]. For the same compound, the AC50 in test [3] is 1.86 µM (active); in [5] it was 47 µM (active); in test [6], 1.96 µM (active); in [7] it was 3.81 µM (active); in [9], 47 µM (active).

As for `CN(C)CCCN(C)CCCN(C)C`, the compound was classed as inactive in test [1], in [2], in [3], in test [4], in test [5] and in test [6]. The result in [7], in test [8], in test [9] and in test [10] was inactive.
